Data as given in PubChem BioAssay.
Results filed as inconclusive are left out. Calls of active or inactive are those of the source.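 Rule for the calls, unless noted: active = viability at or below 30% in both replicate assays; inconclusive = viability at or below 30% in just one of the two assays; inactive = the rest.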

Columns and labels:
[1] = SK-BR-3 cell growth inhibitors, pilot screen, 24 h, human (AID 572;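 active = viability at or below 10% of carrier control in both of two separate runs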;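 note: compound exposure lasted between 18 and 24 h rather than exactly 24 h; 100% = carrier-treated control wells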); conditions: SK-BR-3 viability, CellTiter-Glo luminescence, at 10 µM, stronger effect = lower value
[2] = HUVEC growth inhibition – cell-based, human, primary screen (AID 575); conditions: HUVEC proliferation, CellTiter-Glo luminescence, 72 h; at 10 µM; stronger effect = lower value;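 note: 100% = median of untreated cell wells with 0.1% DMSO on each plate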
[3] = reversal of MRP1-mediated doxorubicin resistance, pilot screen, H69AR cells, doxorubicin co-treatment (AID 601;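 active = viability loss from added drug above about 55%, and viability with drug at most 40%, in both replicates, limit read from the data, passing the limit was not always enough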); conditions: CellTiter-Glo, 72 h, at 10 µM; for differential viability (reversal): stronger effect = higher value
[4] = 384-well plate pilot, post-Golgi transport modulator project, inhibition of yeast transport mutant growth (AID 636; in the data active = inhibition above about 31%); conditions: absorbance 615 nm, about 18 h, stronger effect = higher value
[5] = growth suppression of yeast trafficking mutant, preliminary HTS, modulators of trafficking downstream of Golgi apparatus project, 1536-format plate, OD 615 nm (AID 637; in the data active = inhibition above about 30%); conditions: yeast transport mutant growth, absorbance 615 nm, 18 h; stronger effect = higher value
[6] = growth inhibitors of H69AR lung tumor, primary screen, human, duplicate replicates (AID 580;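 active = viability at or under a set limit in both replicates, limit being median viability minus 3 SD, cut at about 48% in these data, passing the limit was not always enough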;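 note: 100% = mean luminescence of untreated wells and 0% = no signal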); conditions: H69AR lung tumor cells viability, ATP luminescence, 72 h; at 10 µM; stronger effect = lower value
[7] = OD615 S. cerevisiae growth inhibition, permissive medium, pilot counter-assay, permissive growth control for S. cerevisiae lifespan shortening project (AID 705;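 active = growth inhibition above 25% in both replicates, a cutoff set 3 SD above the mean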); conditions: OD615, 24 h, at 10 µM, stronger effect = higher value
[8] = Restrictive medium S. cerevisiae growth inhibition, OD615, pilot screen of yeast lifespan reduction project, restrictive growth control (AID 706;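 active = growth inhibition above a set limit, 3 SD over mean compound inhibition, in both replicates, cut at about 43% in these data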;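 note: modified DeaD lifespan yeast strain shifted to restrictive glucose medium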); conditions: OD615, 48 h, at 10 µM, stronger effect = higher value
[9] = viability gain of MRP-1-high H69AR cells under doxorubicin, pilot screen, MRP-1 activator project, CellTiter-Glo, duplicate (AID 807;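 active = viability increase at or above a cutoff of the median across tested compounds plus 3 SD, cut at about 8.5% in these data, passing the limit was not always enough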;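 note: compound pretreatment 18-22 h then 72 h combined with doxorubicin; 0% = doxorubicin alone and 100% = vehicle without doxorubicin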); conditions: H69AR viability with doxorubicin, CellTiter-Glo luminescence; at 10 µM; stronger effect = higher value
[10] = growth suppression of beta-catenin knockout HCT116, pilot screen, human colon tumor cells (AID 823;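 active = cell viability at or below a set limit in both duplicate runs, the limit being the all-compound median minus 4 SD, cut at about 23% in these data, passing the limit was not always enough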;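 note: 0% = wells killed by 20 µM Hyamine and 100% = untreated DMSO cell wells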); conditions: CellTiter-Glo, 60 h, at 10 µM, stronger effect = lower value
[11] = growth suppression of PTEN-deleted HCT116, pilot screen, cell-based, HCT116 clonal line, CellTiter-Glo (AID 824;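 active = viability at or below 27.92% in each of two runs, the all-compound median minus 4 SD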;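 note: 0% = 20 µM Hyamine control and 100% = vehicle cell control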); conditions: 60 h, at 10 µM, stronger effect = lower value
[12] = inhibitors of the yeast RAM network, pilot screen, dse1pr::URA3 reporter, 5-FOA selection (AID 869;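 active = inhibition over a set limit, the all-compound mean plus 3 SD, in both replicate runs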;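 note: 0% = DMSO wells with no growth and 100% = 10 µM 1-NA-PP1 with full growth; RAM network block rescues cells from 5-FOA so hits raise OD615 growth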); conditions: S. cerevisiae dse1pr::URA3 5-FOA growth, OD615, 2 d; at 10 µM; stronger effect = higher value; strain carries analog-sensitive mutant Cbk1 kinase
[13] = H69AR cells + 2 uM doxorubicin, measured here: viability with 2 uM doxorubicin, stronger effect = lower value
[14] = H69AR cells, compound alone cytotoxicity

Row | SMILES | viability [1] | viability [2] | differential viability (reversal) ([3]; H69AR cells + 2 uM doxorubicin) | viability [3, 13] | viability [3, 14] | inhibition [4] | inhibition [5] | viability [6] | growth inhibition [7] | growth inhibition [8] | viability increase [9] | viability [10] | viability [11] | inhibition [12]
1 | CCOC(=O)c1[nH]c(CSc2nnc(-c3ccc(OC)cc3)o2)c(C(=O)OCC)c1C | 56% (inactive) | 72.3% (inactive) | 0.61% (inactive) | 37.4% | 38% | -3.24% (inactive) | -4.36% (inactive) | – | – | – | – | – | – | –
2 | Cc1ccc(C(O)c2nc3ccccc3n2C(C)C)cc1 (stereo unspecified) | 62% (inactive) | 101% (inactive) | 3.7% (inactive) | 87.8% | 91.5% | -7.53% (inactive) | -5.82% (inactive) | 91.5% (inactive) | – | – | – | – | – | –
3 | COc1ccc(Cn2nnnc2CN2CCOCC2)cc1 | 100% (inactive) | 97.4% (inactive) | -5.83% (inactive) | 102% | 96.7% | -6.85% (inactive) | -0.81% (inactive) | 96.7% (inactive) | – | – | – | – | – | –
4 | CC(C(=O)NC(=O)NC1CCCCC1)N1CCN(c2ccccn2)CC1 (stereo unspecified) | 96% (inactive) | 95.6% (inactive) | 14.7% (inactive) | 88.9% | 104% | -2.4% (inactive) | -3.27% (inactive) | 104% (inactive) | – | – | – | – | – | –
5 | Oc1c(Cl)cc(Cl)cc1Sc1cc(Cl)cc(Cl)c1O | 143% (inactive) | 1.36% (active) | 0.46% (inactive) | 11% | 11.4% | -0.78% (inactive) | 100% (active) | – | – | – | – | – | – | –
6 | O=S(=O)(NCc1ccccn1)c1ccc2c(c1)OCCO2 | 115% (inactive) | 114% (inactive) | 0.755% (inactive) | 108% | 109% | -0.81% (inactive) | 0.18% (inactive) | 109% (inactive) | – | – | – | – | – | –
7 | O=C(NCCO)c1cc2ccccc2cc1O | 104% (inactive) | 110% (inactive) | -17.9% (inactive) | 115% | 97% | -3.25% (inactive) | 4.43% (inactive) | 97% (inactive) | – | – | – | – | – | –
8 | CCOC(=O)c1ccccc1NC1c2ccccc2C(=O)N1C1CCN(C(=O)OCC)CC1 (stereo unspecified) | 126% (inactive) | 76.2% (inactive) | 37.6% (inactive) | 42.9% | 80.5% | -4.13% (inactive) | -3.17% (inactive) | 80.5% (inactive) | 3.84% (inactive) | 4.88% (inactive) | -7.16% (inactive) | 50.3% (inactive) | 46.2% (inactive) | 1.9% (inactive)
9 | Cc1cc(C(=O)CSc2nc3ccccc3n2CCC#N)c(C)n1Cc1cccs1 | 58% (inactive) | 110% (inactive) | -1.21% (inactive) | 32.9% | 31.7% | -5.41% (inactive) | -3.09% (inactive) | – | – | – | – | – | – | –
10 | COc1ccc2c(c1OC)C(=O)O[C@@H]2[C@H]1c2c(cc3c(c2OC)OCO3)CCN1C | 98% (inactive) | 80.8% (inactive) | -52.2% (inactive) | 84.1% | 31.9% | -6.36% (inactive) | -3.5% (inactive) | – | – | – | – | – | – | –
11 | CCOC(=O)C1=C(C)Nc2nc(SCC(=O)OC)nn2C1c1cc(F)cc(F)c1 (stereo unspecified) | 91.5% (inactive) | 75.4% (inactive) | 7.16% (inactive) | 85.7% | 92.9% | -8.24% (inactive) | 2.06% (inactive) | 92.9% (inactive) | – | – | – | – | – | –
12 | CCCNC(=O)c1cc(-c2ccco2)on1 | 77% (inactive) | 88.3% (inactive) | – | – | – | -1.87% (inactive) | 2.73% (inactive) | 97.4% (inactive) | – | – | – | – | – | –
13 | CCCCCCCCCCCCCCCC(O)C(N)CO (stereo unspecified) | 60% (inactive) | 2.65% (active) | -0.02% (inactive) | 1.44% | 1.42% | – | – | – | – | – | – | – | – | –
14 | COc1ccc(OCCN2C(=O)NC(C)(c3ccc(C)cc3)C2=O)cc1 (stereo unspecified) | 119% (inactive) | 101% (inactive) | -3.77% (inactive) | 94.9% | 91.1% | 3.15% (inactive) | -4.03% (inactive) | 91.1% (inactive) | – | – | – | – | – | –
15 | O=C(Nc1cnn(C23CC4CC(CC(C4)C2)C3)c1)c1cnn2c(C(F)(F)F)cc(-c3ccco3)nc12 | 95% (inactive) | 58% (inactive) | 1.52% (inactive) | 51.8% | 53.3% | -0.82% (inactive) | 8.39% (inactive) | – | – | – | – | – | – | –
16 | CN1CCN(CCCN2c3ccccc3Sc3ccc(Cl)cc32)CC1 | 25% | 3.48% (active) | -15.4% (inactive) | 58.6% | 43.1% | – | – | – | – | – | – | – | – | –
17 | COC(=O)c1[nH]c2ccc(C)cc2c1NC(=O)CN1CCCC(C)(C)C1 | 125% (inactive) | 77.6% (inactive) | -3% (inactive) | 42.2% | 39.1% | -5.87% (inactive) | 4.91% (inactive) | – | – | – | – | – | – | –
18 | C=CCN(CC=C)C(=O)Nc1cc(Cl)ccc1OC | 83% (inactive) | 95.3% (inactive) | 0% (inactive) | 96.9% | 96.9% | -8.77% (inactive) | -3.27% (inactive) | 96.9% (inactive) | – | – | – | – | – | –
19 | Cc1cc(C(=O)Nc2c(C)n(C)n(-c3ccccc3)c2=O)c(C)o1 | 71% (inactive) | 105% (inactive) | 11.8% (inactive) | 98.4% | 110% | -8.08% (inactive) | 4.91% (inactive) | 110% (inactive) | – | – | – | – | – | –
20 | CC(C)CCn1c(SCC#N)nc2c(sc3ccccc32)c1=O | 102% (inactive) | 41.2% (inactive) | 2.2% (inactive) | 53.6% | 55.8% | -2.24% (inactive) | -7.14% (inactive) | – | – | – | – | – | – | –
21 | O=C(OCC(=O)c1ccccc1Br)c1ccccn1 | 142% (inactive) | 89.8% (inactive) | 5.17% (inactive) | 81.7% | 86.8% | -3.77% (inactive) | -1.64% (inactive) | 86.8% (inactive) | – | – | – | – | – | –
22 | CCC(C(=O)NC(C)CCc1ccco1)n1nc(C)n2c(cc3occc32)c1=O (stereo unspecified) | 129% (inactive) | 103% (inactive) | -16.1% (inactive) | 99.7% | 83.5% | -6.3% (inactive) | -1.64% (inactive) | 83.5% (inactive) | – | – | – | – | – | –
23 | CC1(C)Cc2c(C#N)c(SCCC#N)nc(N3CCOCC3)c2CS1 | 83% (inactive) | 86.6% (inactive) | – | – | – | -3.42% (inactive) | -4.84% (inactive) | 84.2% (inactive) | – | – | – | – | – | –
